For eleven molecules, AC50 and outcome results are on record in PubChem BioAssay (EPA / NIEHS).

Each structure is given as a SMILES string. Results filed as inconclusive are left out. Activity calls are given as the source filed them. Rule for the calls: active = hit-call score of the fitted dose curve at least 0.9, where 1 is the maximum; inconclusive = response in the unintended direction; inactive = score below 0.9.

One may read the AC50 as the concentration at which the activity in the assay is half-maximal.

THRB (gene 7068), sequence (P10828 whole entry, looked up, the tested form may be a part): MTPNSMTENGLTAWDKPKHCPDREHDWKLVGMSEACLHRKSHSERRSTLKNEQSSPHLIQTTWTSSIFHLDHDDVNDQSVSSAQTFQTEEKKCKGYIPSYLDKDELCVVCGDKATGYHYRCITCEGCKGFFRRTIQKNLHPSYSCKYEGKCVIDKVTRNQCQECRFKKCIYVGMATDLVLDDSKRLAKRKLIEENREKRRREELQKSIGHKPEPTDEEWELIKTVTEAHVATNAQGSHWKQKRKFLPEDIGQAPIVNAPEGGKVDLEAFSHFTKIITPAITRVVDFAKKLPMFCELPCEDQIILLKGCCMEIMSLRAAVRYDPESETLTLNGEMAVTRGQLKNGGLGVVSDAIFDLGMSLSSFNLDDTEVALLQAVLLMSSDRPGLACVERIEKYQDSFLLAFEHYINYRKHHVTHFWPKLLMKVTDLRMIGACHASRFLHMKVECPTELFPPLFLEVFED

For the test, the target named is THRB (gene 7068) (UniProt P10828). Kind of test: TOX21_TRB_BLA_Antagonist_Followup_ratio: Tox21 Thyroid Hormone Receptor beta Antagonism Beta-lactamase (BLA) Follow-Up Assay, Ratio (AID 2283958). An excerpt:
The GeneBLAzer TRb-UAS-bla HEK293T assay kit for human TRb (ThermoFisherScientific Catalog No. K1684) was used as a secondary assay for specificity (TRb-bla).This assay contained the ligand-binding domain (LBD) of the human TRb fused to the DNA-binding domain of GAL4 stably integrated in the GeneBLAzer UAS-bla HEK293Tcell line. The reporter gene, b-lactamase, is under the transcriptional control of a UAS that binds the GAL4 DNA-binding domain. A cell viability assay was run in parallel for these cells as well using the CellTiter-Glo viability assay kit.TOX21_TRB_BLA_Antagonist_Followup_ratio is an assay readout measuring reporter gene via receptor activity and designed using inducible reporter (beta lactamase induction) detected with GAL4 b-lactamase reporter gene. The signal is derived from the ratio of cleaved (ch2) to uncleaved (ch1) reporter gene substrate used as the measure of target activity.Data from the assay component TOX21_TRB_BLA_Antagonist_Followup_ratio was analyzed into 1 assay endpoint. This assay endpoint, TOX21_TRB_BLA_Antagonist_Followup_ratio, was analyzed in the positive analysis fitting direction relative to DMSO as the negative control and baseline of activity. Using a type of inducible reporter, loss-of-signal activity can be used to understand changes in the reporter gene as they relate to the gene THRB. Furthermore, this assay endpoint can be referred to as a primary readout, because this assay has produced multiple assay endpoints and this ratio serves a reporter gene function to understand target activity. To generalize the intended target to other relatable targets, this assay endpoint is annotated to the nuclear receptor intended target family, where the subfamily is non-steroidal.
Cell Media Required: Growth (90% DMEM/F-12, 10% Fetal Bovine Calf Serum, 100U/ml Penicillin, 100 ug/ml Streptomycin), Assay (10ng/mL sodium selenite, 10 ug/mL humanapo-transferrin, 10 uM ethanolamine, 10 ug/mL insulin, 500 ug/mL bovine serum albumin (BSA))Assay Protocol: TRb-bla cells were dispensed at 3,000 cells/well in 5 uL of the assay medium containing phenol red-free DMEM with 2% charcoal-stripped FBS in 1,536-well black-wall/clear-bottom plates using an FRD. After 5-h incubation at 37C/5% CO2 for cell attachment to the well bottom, 23nL of follow-up compounds dissolved in DMSO, 11 concentrations in triplicate, and the positive control (T3; agonist format) were transferred to the assay plates using a Pintool station. The assay plates were incubated at 37C/5% CO2 for 18h. One microliter LiveBLAzer FRET-B/G CCF4-AM substrate was added to each well using an FRD. After 2-h incubation at room temperature, the fluorescence intensity was measured using an Envision plate reader. Data were expressed as the ratio of 460:530nm. The cytotoxicity of the compounds was measured in the same plates by adding 4 uL of CellTiter-Glo reagent to each well and incubating the plates at room temperature for 30 min. The luminescence intensity was measured using a ViewLux plate reader.For the luciferase reporter gene assay, 5 uL/well (agonist format) and 4 uL/well (antagonist format) ONE-Glo reagent (Promega Corporation) was added using an FRD and after 30-min incubation at room temperature, the luminescence intensity was measured using a ViewLux plate reader. Data were expressed as relative fluorescence units (cell viability assay) and relative luminescence units (luciferase reporter assay).
`COc1cc([C@@H]2c3cc4c(cc3[C@@H](O)[C@H]3COC(=O)[C@H]23)OCO4)cc(OC)c1O`: the AC50 was 0.653 µM (active).

`O=C(N[C@@H]1N=C(c2ccccc2F)c2cccc3c2N(CC3)C1=O)c1cc2ccccc2[nH]1`: the result was inactive.

As to `CC(=O)[C@H]1CC[C@H]2[C@@H]3CC[C@@H]4C[C@H](O)CC[C@]4(C)[C@H]3CC[C@]12C`, the outcome was inactive.

Regarding `C=CC[C@]1(O)CC[C@H]2[C@@H]3CCC4=CC(=O)CCC4=C3C=C[C@@]21C`, the outcome was inactive.

On to `CC[C@]1(O)CC[C@H]2[C@@H]3CCC4=CCCC[C@@H]4[C@H]3CC[C@@]21C`, for which the AC50 is 11.6 µM (active).

As for `CC[C@H]1C[C@H]2[C@@H]3CCC4=CC(=O)CC[C@@H]4[C@H]3CC[C@]2(C)[C@H]1O`, the result was inactive.

As for `C[C@]12CC[C@H]3[C@@H](CCC4=C(Cl)C(=O)CC[C@@]43C)[C@@H]1CC[C@@H]2O`, the outcome was inactive.

In the case of `CN1C(=O)[C@@H](NC(=O)c2cc3ccccc3[nH]2)N=C(c2ccccc2)c2ccccc21`, the AC50 was 10.7 µM (active).

Regarding `O=C1OC2(c3cc(Br)c(O)cc3Oc3c2cc(Br)c(O)[c]3[Hg])c2ccccc21` (stereo unspecified), the result was inactive.

On to `CCN(CC)CCO[C@H]1CC[C@@]2(C)C(=CC[C@@H]3[C@@H]2CC[C@]2(C)C(=O)CC[C@@H]32)C1`, for which the outcome was inactive.

Regarding `COC1=CC(=O)O[C@@H](/C=C/c2ccc3c(c2)OCO3)C1`, the result was inactive.
